# Laboratory results taken from PubChem BioAssay AID720582 (The Scripps Research Institute Molecular Screening Center, 2013).
# Among all 370,000 compounds or so, about 2,300 (0.62%) were called active.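 Rule for the calls: active = inhibition above a per-campaign cutoff equal to the mean of compounds falling between control-based bounds plus 3 SD (cut at about 20% in these data); inactive = the rest.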 Many of the other results were omitted from the sample, so actives are more common in it than they were.
# Target: Disintegrin and metalloproteinase domain-containing protein 10 (Homo sapiens) (UniProt O14672)
# Assay: blockers of ADAM10 peptide cleavage – biochemical, QFRET, HTS, primary screen (AID 720582);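 note: 0% = DMSO wells while the 100% control is not disclosed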
# Settings: recombinant ADAM10, EDANS/DABCYL FRET peptide cleavage, 3 h; at 7 µM; stronger effect = higher value
# Sequence of Disintegrin and metalloproteinase domain-containing protein 10 (Homo sapiens) (O14672 214-748 limits assumed): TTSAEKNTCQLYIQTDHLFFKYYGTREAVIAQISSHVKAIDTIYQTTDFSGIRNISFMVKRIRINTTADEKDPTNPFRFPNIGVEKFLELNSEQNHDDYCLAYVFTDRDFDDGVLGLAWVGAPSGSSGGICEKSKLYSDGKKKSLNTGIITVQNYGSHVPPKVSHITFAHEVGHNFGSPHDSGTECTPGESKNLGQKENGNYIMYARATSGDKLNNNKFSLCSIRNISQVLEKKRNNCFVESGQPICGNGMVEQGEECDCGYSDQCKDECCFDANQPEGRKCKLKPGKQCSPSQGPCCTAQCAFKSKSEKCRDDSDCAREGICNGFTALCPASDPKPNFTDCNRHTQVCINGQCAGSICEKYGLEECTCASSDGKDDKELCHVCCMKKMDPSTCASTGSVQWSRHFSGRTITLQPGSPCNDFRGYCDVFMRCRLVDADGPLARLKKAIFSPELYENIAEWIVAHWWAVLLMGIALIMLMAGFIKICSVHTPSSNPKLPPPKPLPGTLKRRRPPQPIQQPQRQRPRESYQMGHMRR
row,SMILES,inhibition
1,Cc1ccc(O)c(-c2cc(C(=O)NCc3ccccc3)[nH]n2)c1,12.6% (inactive)
2,COC(=O)[C@H](C(C)C)N(CCCc1cn(Cc2ccccc2)nn1)S(=O)(=O)c1ccc(F)cc1Br,2.42% (inactive)
3,CCOC(=O)[C@]12CCCC=C1N(Cc1ccc(OC)cc1)C(=O)[C@@H]2CC(=O)N1CCOCC1,0.19% (inactive)
4,Cc1nc2ccc(C(=O)N3CCN(C(=O)C(C)(C)C)CC3)cc2n1C1CCCC1,1.94% (inactive)
5,CCC(C(=O)Nc1ccc(C(C)C)cc1)c1ccccc1 (centres undefined),5.96% (inactive)
6,COC(=O)[C@@]12C[C@@H](CC(=O)NCCCCc3ccccc3)C(=O)N(Cc3ccccc3)C1=CCC(C)(C)C2,14.6% (inactive)
7,C=CC[C@H](CC(=O)N(CCO)Cc1ccccc1)C(=O)N[C@@H](COC(=O)[C@@H](CC=C)Cc1ccc(F)cc1)Cc1ccccc1,28% (active)
8,O=S(=O)(Nc1ccc(Oc2ncccn2)c(Cl)c1)c1ccc(F)cc1,7.14% (inactive)
9,CCCCNC(=O)C[C@@H]1C(=O)N(CCc2ccc(Cl)cc2)C2=CCCC[C@]21C(=O)OCC,1.59% (inactive)
10,Cc1ccc(N2C(=O)N3[C@@H]4c5ccccc5OC[C@@H]4[C@@H](c4ccccc4)[C@@]3(C)C2=O)cc1,20.3% (active)
11,COC(=O)C[C@@H]1CC[C@@H]2[C@H](COc3ccc(NC(=O)c4cccc(F)c4)cc3C(=O)N2C)O1,9.14% (inactive)
12,CCC(=O)Nc1ccc2c(c1)C(=O)N(C)[C@H]1CC[C@H](CC(=O)NCCOC)O[C@@H]1CO2,2.62% (inactive)
13,COc1ccc(C(C(=O)NC2CCCCC2)N(C(=O)CCl)c2ccccc2Cl)cc1 (centres undefined),-8.69% (inactive)
14,Cc1ccc(S(=O)(=O)N2CCN(C(=O)COC(=O)CNC(=O)c3ccc(C(C)(C)C)cc3)CC2)c(C)c1,-0.12% (inactive)
15,COc1ccc(CCNC(=O)CSc2nc3c([nH]2)c(=O)n(C)c(=O)n3C)cc1,-8.76% (inactive)
16,Cc1ccc(C(=O)C2CCN(CC(=O)NCCC(C)C)CC2)cc1,-6.22% (inactive)
17,O=C(NN1C(=O)C2C3C=CC(O3)C2C1=O)c1ccccc1 (centres undefined),1.76% (inactive)
18,CCOC(=O)[C@]12CCCCC/C=C\1N(Cc1ccc(OC)cc1)C(=O)[C@H]2CC(=O)NCCCN1CCCC1=O,-0.03% (inactive)
19,Cc1cccc(C2c3[nH]c4ccccc4c3CCN2C(=O)c2cc(-c3cccn3C)n[nH]2)n1 (centres undefined),20.4% (active)
20,N#Cc1ccccc1OC[C@@H](O)CN1CCC(C(O)(c2ccccc2)c2ccccc2)CC1,-0.66% (inactive)
21,CCN(CC)c1ccc(/C=N/NC(=O)CNC(=O)c2cccs2)cc1,-246% (inactive)
22,COc1ccnc(C(=O)N2CCC(Oc3cccnc3)CC2)c1,1.62% (inactive)
23,O=C(CSc1nc2ccccc2nc1N1CCCCC1)N1CCN(S(=O)(=O)c2cccc([N+](=O)[O-])c2)CC1,-10.6% (inactive)

row,SMILES,inhibition
1,O=S(=O)(c1ccccc1)c1nc(-c2ccccc2F)oc1NCc1cccnc1,12.6% (inactive)
2,C=C(C)C#CC(Cc1ccccc1)N(CC1CC1)/C(N)=N/C(=O)OCc1ccccc1 (centres undefined),-71.4% (inactive)
3,CCOc1ccc(Nc2oc(Cc3ccccc3)nc2C#N)cc1,23.6% (active)
4,O=C(COC(=O)COc1ccccc1F)Nc1cccc(S(=O)(=O)N2CCCCC2)c1,-11.9% (inactive)
5,CCCCCc1c(-c2ccc(OC)c(OC)c2)ncn1CCc1ccccc1OC,22.3% (active)
6,Cc1ccc(S(=O)(=O)N(C)CC(=O)NCCc2c[nH]c3ccccc23)cc1,-6.6% (inactive)
7,O=C(Cc1ccc(Cl)c(Cl)c1)Nc1ccc(SC(F)F)cc1,24.6% (active)
8,CCCCCc1c(-c2cccc(Br)c2)ncn1CCc1ccccc1OC,-0.06% (inactive)
9,Cc1ccc(OCc2nnc(SC/C=C/c3ccccc3)n2Cc2ccco2)cc1,21.3% (active)
10,Cc1nc(CNc2ncnc3ccc(-c4ccc5c(c4)OCO5)cc23)cs1,-136% (inactive)
11,C[C@@]12C(=O)N(c3cccc(Br)c3)C(=O)N1[C@H](c1ccc(Cl)cc1)[C@@H]1C(=O)N(C3CCCCC3)C(=O)[C@@H]12,31.7% (active)
12,COc1cc(/C=C2/SC(=S)N(Cc3ccccc3)C2=O)cc(OC)c1O,20.6% (active)
13,O=C(NN1C(=O)C2C3C=CC(C4CC34)C2C1=O)c1ccc(Cl)cc1 (centres undefined),-2.31% (inactive)
14,O=C(CCCCCN1C(=O)C2C3C=CC(C3)C2C1=O)Nc1ccccn1 (centres undefined),2.11% (inactive)
15,COc1ccc(CN(CCN2CCOCC2)C(=O)c2ccc(C)cc2)cc1OC,-9.63% (inactive)
16,COc1ccc(N2C(=O)C(CC(=O)Nc3ccccc3)N(Cc3ccc(OC)c(OC)c3)C2=O)cc1 (centres undefined),0.53% (inactive)
17,CC(C)CSc1nnc(-c2cccnc2)n1Cc1ccccc1,-2.15% (inactive)
18,CN(CCc1ccccc1)C(=O)Cn1nc(-c2ccccc2)ccc1=O,-9.95% (inactive)
19,COc1cccc(CNC(=O)C2CCCN(c3nc4ccccc4o3)C2)c1OC (centres undefined),2.5% (inactive)
20,Cc1cc(C)cc(NC(=O)CSCc2cnn(-c3ccccc3)c2-n2cccc2)c1,20.7% (active)
21,COc1ccc(Cl)cc1NC(=O)CN(C)C(=O)c1ccc2n[nH]nc2c1,-4.74% (inactive)
22,CC(C)C(C#CC1CC1)N(Cc1ccc2c(c1)OCO2)C(N)=NC(=O)/C=C/c1cccc(C(F)(F)F)c1 (centres undefined),-4.29% (inactive)
23,Cc1cccc(C(=O)N2CCc3c([nH]c4ccccc34)C2CC(C)C)n1 (centres undefined),-15.2% (inactive)

row,SMILES,inhibition
1,O=C(Nc1cc(F)cc(F)c1)OC1CCC12CCC(c1ccccc1)CC2 (centres undefined),7.13% (inactive)
2,CC(C)Oc1ccc(CC(=O)NNC(=S)Nc2ccc(Br)cc2)cc1,23.5% (active)
3,Cc1ccc(/C=N/NC(=O)CSc2nc3ccccc3o2)cc1,22.1% (active)
4,COc1ccc(-n2c(COc3ccc(C)cc3)nnc2SCC(=O)Nc2ccc(Oc3ccccc3)cc2)cc1,-2.63% (inactive)
5,O=C(CN1CCCc2ccccc21)NCc1ccc(F)cc1,1.16% (inactive)
6,O=C(OCc1ccc(-c2ccccc2)cc1)c1cccc(O)c1,23.1% (active)
7,CN1[C@H](Cc2ccccc2)COc2cccc(N3CCSCC3)c2S1(=O)=O,-1.57% (inactive)
8,Cc1ccc(C)c(NC(=O)NNC(=O)c2ccc3ccccc3c2O)c1,-78.3% (inactive)
9,Cc1ccccc1-n1c(SCC(=O)Nc2cccc3ccccc23)nc(O)cc1=O,27% (active)
10,CN(C)c1ccc(NC(=O)NC2CCCCN(Cc3ccc(Cl)cc3)C2=O)cc1 (centres undefined),8.78% (inactive)
11,Nn1c(SCC(=O)Nc2cccc3ccccc23)nnc1-c1cc(-c2ccc(F)cc2)n[nH]1,-0.59% (inactive)
12,N#Cc1cccc(C(=O)NCC2CCN(C(=O)C(=O)c3cc4ccccc4o3)CC2)c1,1.47% (inactive)
13,COc1cc(Cl)c(S(=O)(=O)N2CCN(Cc3ccc4c(c3)OCO4)CC2)cc1Cl,45.9% (active)
14,CN1C[C@]2(C=C3CCCCC3n3c(=O)n(-c4ccccc4)c(=O)n32)N=C1NC(=O)c1ccccc1 (some centres undefined),5.49% (inactive)
15,O=C(NCCC1=CCCCC1)C1CCN(S(=O)(=O)c2ccc(Cl)s2)CC1,-5.18% (inactive)
16,Cc1cnc(C(=O)OCc2c(C)cc(C(C)(C)C)cc2C)cn1,21.7% (active)
17,O=S(=O)(c1ccc(Br)cc1)c1nc(-c2ccccc2)oc1NCc1cccnc1,4.12% (inactive)
18,Cc1cc(C)cc(NC(=S)NCCc2c[nH]c3ccccc23)c1,28.5% (active)
19,CCOC(=O)c1csc(NC(=O)Nc2cccc(OC)c2)n1,0.5% (inactive)
20,Cc1cccc(CCNS(=O)(=O)c2ccc3c(c2)NC(=O)CO3)c1,0.59% (inactive)
21,COc1ccccc1NS(=O)(=O)c1ccc(C)c(C(=O)NNC(=O)c2csc(N3CCOCC3)n2)c1,8.51% (inactive)
22,COC(=O)[C@]12C[C@H](CC(=O)NCc3ccccc3)C(=O)N(CCc3ccc(OC)c(OC)c3)C1=C[C@H](C(C)(C)C)O[C@@H]2C,10.1% (inactive)
23,COC(=O)[C@@]12CCCCC=C1N(CCc1ccc(Cl)cc1)C(=O)[C@H]2CC(=O)NCc1ccc(OC)c(OC)c1,5.19% (inactive)

row,SMILES,inhibition
1,CCOC(=O)Cn1c(SC)nc2sc3c(c2c1=O)CC(C)(C)OC3,-52.7% (inactive)
2,COC(=O)C1=C(C)N(C)C(C)=C(C(=O)OC)C1c1cccc(Br)c1,1.25% (inactive)
3,CC1(C(=O)NCc2ccc3c(c2)OCO3)CCN1C(=O)Cc1cccc2ccccc12 (centres undefined),-4.08% (inactive)
4,COc1ccc(Cl)cc1NC(=O)c1cccc(N2C(=O)C3CC=CCC3C2=O)c1 (centres undefined),3.57% (inactive)
5,COc1ccc(-c2cc(-c3nnc(SCC(=O)Nc4cccc5ccccc45)n3N)[nH]n2)cc1,-7.36% (inactive)
6,O=C(COC(=O)Cc1ccc(Br)cc1)Nc1ccc(N2CCOCC2)cc1,-15.2% (inactive)
7,CC(=O)Nc1ccc(OC[C@@H](O)CN2CCC(C(O)(c3ccccc3)c3ccccc3)CC2)cc1,4.68% (inactive)
8,O=C(CCNS(=O)(=O)c1ccccc1C(F)(F)F)NCc1ccc2c(c1)OCO2,4.73% (inactive)
9,CNC(=O)c1[nH]cnc1C(=O)N[C@@H](CC(C)C)C(=O)OC(C)(C)C,1.72% (inactive)
10,CCC(=O)OCc1c(C(F)(F)F)nn(C)c1Oc1cccc(C(F)(F)F)c1,-6.05% (inactive)
11,O=C(CCNC(=O)c1ccc([N+](=O)[O-])cc1)Nc1ccccc1N1CCOCC1,1.54% (inactive)
12,Cc1cc(NS(=O)(=O)c2ccc(NC(=O)CSc3nnc(-c4ccc(C(C)(C)C)cc4)n3Cc3ccco3)cc2)nc(C)n1,5.55% (inactive)
13,CC1=C(C(=O)N2CCOCC2)CC(CC(=O)NCc2cccs2)C(=O)N1CCCN1CCCC1=O (centres undefined),-13.7% (inactive)
14,CC1(C)C=Cc2c(ccc3c2OC[C@@H](c2ccc(O)cc2O)C3)O1,26.4% (active)
15,CCOc1cc(NC(=O)c2ccccc2C(=O)O)c(OCC)cc1NC(=O)c1ccccc1F,26.7% (active)
16,COc1cccc(CNC(=O)CNS(=O)(=O)c2ccc3nc(C)sc3c2)c1OC,4.07% (inactive)
17,COC(=O)CC1CCc2cc(C)cc(C(CC(C)C)NC(=O)[C@H](CC(C)C)NC(=O)OCc3ccccc3)c2O1 (some centres undefined),-2.1% (inactive)
18,COC(=O)[C@]12C[C@H](CC(=O)NCCc3ccccc3OC)C(=O)N(Cc3ccco3)C1=C[C@H](C(C)C)O[C@@H]2C1CC1,-2.42% (inactive)
19,CCCOc1ccc(Oc2c(Cl)cnn(Cc3cccc4ccccc34)c2=O)cc1,-13% (inactive)
20,c1coc(CCNc2ncnc3ccc(-c4ccc5c(c4)OCO5)cc23)c1,-144% (inactive)
